# An excerpt weighted towards active compounds, which were near 7.5% of everything screened.
# ELG1 genotoxic: genotoxicity induction in ELG1-luciferase HEK293T cells; HEK293T ELG1-luciferase reporter, luminescence, 16 h; Potency, µM (doses to about 46 µM), inactives show at the highest dose activity change, positive = activation, hits mostly activators; 330,000 compounds, 1.3% hits; AID 504466; note: % of control where 0% means no effect; nearly all actives have a fitted effect of over 60% in size
#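 Cells (2,000/well) expressing the ELG1-luciferase fusion are dosed by pin tool and kept 16 hr at 37 °C, 5% CO2. Signal comes from ONE-Glo luciferase reagent after 30 min at room temperature.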
# FLuc modulator: firefly luciferase modulation, counter-screen for miR-21 project. 360,000 compounds, 6.9% hits. AID 588342. Potency, µM (highest dose often 57.5 µM), inactives show at the highest dose activity change, negative = inhibition, hits mostly inhibitors. purified FLuc, Km substrates, luminescence inhibition. P08659;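 note: plate controls were vehicle for no effect and reference inhibitor for full effect; nearly all actives have a fitted effect of over 55% in size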
# Target sequence (P08659 whole entry, looked up): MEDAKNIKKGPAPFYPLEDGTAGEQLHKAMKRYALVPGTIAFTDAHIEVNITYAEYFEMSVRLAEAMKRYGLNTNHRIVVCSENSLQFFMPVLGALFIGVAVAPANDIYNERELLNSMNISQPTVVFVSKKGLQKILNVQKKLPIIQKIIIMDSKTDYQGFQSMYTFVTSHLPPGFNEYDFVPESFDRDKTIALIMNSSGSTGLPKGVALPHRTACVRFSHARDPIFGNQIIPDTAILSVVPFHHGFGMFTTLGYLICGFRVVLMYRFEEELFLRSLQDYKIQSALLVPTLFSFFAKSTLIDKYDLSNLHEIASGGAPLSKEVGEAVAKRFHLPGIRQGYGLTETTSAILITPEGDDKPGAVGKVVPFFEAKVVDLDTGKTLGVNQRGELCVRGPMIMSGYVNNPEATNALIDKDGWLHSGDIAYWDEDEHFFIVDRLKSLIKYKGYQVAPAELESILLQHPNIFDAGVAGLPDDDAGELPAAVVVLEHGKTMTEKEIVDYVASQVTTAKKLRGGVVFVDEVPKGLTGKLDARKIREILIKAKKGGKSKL
#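 Purified P. pyralis luciferase, 10 nM final, with Km-level 10 uM D-luciferin and 10 uM ATP in 50 mM Tris acetate pH 7.5, 10 mM Mg acetate, 0.01% Tween-20, 0.05% BSA; 6-point qHTS titration about 60 µM downward; luminescence read.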
# SMN2 splice enh: SMN2 splice variant enhancement | 210,000 compounds, 2.8% hits | AID 1458 | Potency, µM (top dose mostly 46.1 µM), for inactives: top-dose activity change, positive = activation, usual class: activators | HEK293 SMN2-luciferase splicing reporter, luminescence, 30-36 h; note: % of control where 0% means no effect; nearly all actives have a fitted effect of over 55% in size
#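 qHTS luciferase splicing reporter: luminescence rises when SMN2 exon 7 is included in transfected HEK293 cells. Compound exposure lasted 30-36 h at 37C, with 4.5 mM final sodium butyrate as control, followed by a ONE-Glo read.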
# Luc counter: counter-screen: inhibitors of Kinase-Glo firefly luciferase | Q27757 | Kinase-Glo luciferase, ATP luminescence, 8 min | Potency, µM (highest dose often 38.3 µM), for the others: at the highest dose activity change, negative = inhibition, hits mostly inhibitors | 200,000 compounds, 0.28% hits | AID 1379; note: % is set by controls: 0 for no effect and ±100 for the full control effect; nearly all actives have a fitted effect of over 60% in size
#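 Compounds were added to a substrate mix at pH 7.2 (50 mM imidazole, 10 uM ATP, within the enzyme's linear range), followed by Kinase-Glo detection reagent; luminescence was measured after 8 minutes at ambient temperature.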
# Rab9 prom act: Rab9 promoter activation; Huh7 Rab9 promoter-luciferase reporter, luminescence, 24 h; 320,000 compounds, 2.8% hits; Potency, µM (top dose mostly 9.22 µM), for the others: at the top dose activation, negative = inhibition, hits mostly activators; note: % of control where 0% means no effect; nearly all actives have a fitted effect of over 60% in size
#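 Quantitative HTS format; Huh7 Rab9-luciferase reporter cells (1500/well) receive compound 2 h post-plating, incubate 24 h at 37 °C, then get luciferase reagent for 10 min before luminescence reading.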
# NPC1 prom act: NPC1 promoter activation; AID 485313; 320,000 compounds, 2.4% hits; Huh7 NPC1 promoter luciferase reporter, 24 h; Potency, µM (doses to about 9.22 µM), without a hit: at the highest dose activation, most hits filed as activators; note: % of control where 0% means no effect; nearly all actives have a fitted effect of over 60% in size
#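 Huh7 reporter cells (NPC1 promoter driving luciferase) are dosed with compound for 24 h at 37 °C, 5% CO2; luciferase detection reagent is then added and luminescence measured after 10 min at ambient temperature.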
# Numbers without * were called inactive; ? = inconclusive; / = no result given; [ ] = remark or other dose. Calls come from the whole dose curve; as a rule, active = well fitted curve in the direction sought with a large enough effect; inconclusive = small, poorly fitted or top-dose-only effect, or another doubt; inactive = no such curve, though single readings can be large; an effect the other way counts as inactive or inconclusive. Potency is the fitted concentration of half-maximal effect.
SMILES,ELG1 genotoxic,FLuc modulator,SMN2 splice enh,Luc counter,Rab9 prom act,NPC1 prom act
CCOc1ccc(-n2nc(CO)c(C(=O)NCc3cccc(OC)c3)n2)cc1,/,15µM*,-14%,/,/,/
COc1cccc(-c2cc(C(=O)O)[nH]n2)c1,1%,-19%,11%,-1%,-7%,-2%
O=C(N/N=C/c1ccccn1)c1c[nH]c2ccccc12,?,8.5µM*,/,/,2.8µM*,2µM*
Cc1ccc(CNC(=O)C2CCN(S(=O)(=O)c3c(C)noc3/C=C/c3ccccc3F)CC2)o1,/,1%,/,/,/,/
COc1ccccc1NC(=O)CSc1cn(CC(=O)N2CCCC2)c2ccccc12,/,-9%,/,/,/,/
Cc1ccc2nc(-c3ccco3)c(Nc3ccc4c(c3)OCCO4)n2c1,/,11µM*,8%,/,/,/
CC(C)(C)c1ccc(C(=O)NCCC(=O)Nc2cc(Cl)ccc2N2CCOCC2)cc1,-8%,21µM*,/,/,-5%,-5%
COc1ccccc1C(=O)Nc1ccc(-c2nc3ccccc3s2)c(C)c1,/,3.8µM*,/,/,/,/
Cc1cc(C)n2cc(COc3ccc4ccccc4c3)nc2n1,?,2.4µM*,13µM*,13%,1.1µM*,1.8µM*
Cc1ccc(NC(=O)CCc2c(C)nc3ncnn3c2C)cc1Cl,/,6%,-26%,/,/,/
CCOc1ccc(/C=C2/SC(=S)N(CCC(=O)Nc3ccc(C(=O)O)cc3)C2=O)cc1,?,1.2µM*,/,/,0%,1%
O=C(CN(Cc1ccco1)C(=O)CNS(=O)(=O)c1ccccc1)NCc1ccc(F)cc1,18µM*,6%,-5%,1%,20%,16%
COc1cccc(CNC(=O)CN(c2cc(C)cc(C)c2)S(=O)(=O)c2c(C)noc2C)c1,-10%,3%,11%,-5%,3.5µM*,-1%
CC(C)[C@@H](CC(=O)N[C@@H]1CCCC[C@H]1C(=O)N[C@H](CC(=O)N[C@@H](CCC(=O)O)CC(=O)O)Cc1ccccc1)NC(=O)C[C@H](Cc1ccccc1)NC(=O)[C@@H]1CCCC[C@H]1N,/,/,-2%,-1%,/,/
O=C(/C=C/c1ccc2ccccc2n1)N1CCN(S(=O)(=O)c2ccccc2F)CC1,-4%,-3%,/,/,-10%,-9%
COc1ccc(OCCOc2ccccc2[N+](=O)[O-])cc1,?,17µM*,?,-4%,?,?
Cc1sc(N/N=C/c2cccnc2)nc1-c1ccccc1,-1%,17µM*,?,-10%,4%,-2%
COc1ccc(C#Cc2ccc3c(c2)c(=O)c2ccccc2n3C)cc1,-3%,12µM*,/,/,15%,16%
N#Cc1ccc(/C=N/NC(=S)Nc2ccc(S(=O)(=O)N3CCOCC3)cc2)cc1,-5%,-17%,/,/,-4%,-4%
CC1(C)CC2/C(CO)=C/C=C/[C@](C)(O)CC[C@]21O (stereo partly drawn),/,/,-10%,-3%,/,/
COc1ccccc1CCCNC(=O)C1CCC(=O)N(CCCN2CCCC2=O)C1 (stereo not drawn),3%,1%,/,/,-2%,1%
COc1ccc(C(C#N)=C2C=CC(=NO)C=C2)cc1,-4%,17µM*,/,/,0%,-1%
COc1cc2nc(Nc3cccc(F)c3)nc(N)c2cc1OC,-6%,?,3%,/,0%,0%
CCCN1CCN(C(=O)c2ccc(F)c(S(=O)(=O)N3CCOCC3)c2)CC1,-1%,3%,/,/,-5%,1%
Cc1cc2nc(-c3ccc(SCc4ccc(C(=O)O)cc4)nc3)[nH]c2cc1C,?,4.3µM*,/,-5%,?,?
CCn1cc(C2=NC(C(C)C)CO2)c2ccccc21 (stereo not drawn),?,-14%,15%,0%,-1%,-3%
NS(=O)(=O)c1ccc(CNC(=O)c2ccc3c(=O)n4c(nc3c2)CCC4)cc1,-11%,-10%,/,/,-6%,-5%
Cn1cnc(C(=O)NCc2ccccc2)c1C(=O)NCc1ccccc1,1%,/,/,/,/,/
CC(C)C(=O)NCCc1nc2ccccc2n1C,0%,1%[2.3 µM],3%,2%,0%,0%
